Over roughly 59,000 sequences, the read-out has its median near -0.00055; the lowest 2% begin near -2. Shown is part of a subset that was picked to be rich in the lowest values.
test: Identification of proteins required for the processing of the EWS-FLI1 nascent transcript; conditions: TC32 Ewing sarcoma NR0B1-luc vs CMV-luc (EWS-FLI1 target promoter against control promoter), 48 h; screened at 20 nM (by protocol);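 also: robust z of luciferase light less the median z of siRNAs with the same seed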
Outline: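 TC32 Ewing sarcoma cells carrying NR0B1-promoter or CMV-promoter luciferase reporters were reverse-transfected with single siRNAs at 20 nM, three per gene genome-wide. Luminescence was read after 48 h and normalized to non-targeting controls.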

| Sequence | seed-corrected z-score |
| --- | --- |
| UUUGAUUCUACUUCAAAAC against CBX3P2 | 0.167 |
| UUCAGCACCACGCAGUUGC against C12orf65 | 0.924 |
| UCUCUGACAAGUGUGAAGC against DKK1 | -0.0537 |
| UAUAUGUCCGGGCGUGUUC against MAPK11 | 0.187 |
| AAAACACGUCGAAAUCUCC against RPL39 | 0.834 |
| AAAGUAUAAUGGAUGUAUC against GNAI1 | -0.47 |
| AUCUGGAUCGCUCAGCUCC against TMEM235 | 0.0464 |
| AUAGUAAGCAGCCUUCUGC against HOXD3 | -3.99 |
| UUAGGGUCCCUCAUCUUCA against LOXL4 | 0.627 |
| AAAUGAUUUAUAUCCCUGG against ABCC6P1 | -14.5 |
| UCAGGUUUAAGAGGUAUGC against TRAM2 | 0.485 |
| UUUGAUCUCAUCGGUGCCC against PIAS1 | -0.0672 |
| UGACGUACAGCAUUGACAG against PHLPP2 | 0.366 |
| UCUUUGACAAUAUCAACAG against UBE3D | -0.267 |
| UACUCGGUAAAUGUACUGG against ADH7 | 0.328 |
| UGUCUUCGAUGUUUCAUCG against DOK6 | -2.6 |
| AAAGCUGCAACUGCCUCCC against C2orf48 | -2.61 |
| UUUCACUCAACCAUCAUUG against HOPX | -0.598 |
| UCAGCGAACAUGUCCAGGG against CD2BP2 | 0.587 |
| UGAUGAUUAUCUUUGAAUG against IGFBP3 | 0.761 |
| UUGCGCUCUAGUUCCAGGC against PRPH | -0.44 |
| UUCGAAGCAUCUUUUGGGC against RPL7P9 | -2.28 |
| UUUAUGGAUCUAAUUGUCG against CBWD1 | 0.289 |
| ACAAUGGCAUCUUGUGGGC against CORT | 0.108 |
| UUAAUGGUCCUGUAGUAAC against MTMR1 | 0.139 |

| Sequence | seed-corrected z-score |
| --- | --- |
| UUUCAUAGUAAUCGUAGAC against LOC728715 | 0.493 |
| UACCGGAAAGACAAGAUAG against CRYBG3 | 0.146 |
| UAUUCUAUUGGGUCACUGG against DYDC2 | 0.409 |
| UCAGCUGCACUUUCAGUAG against GOLGA8J | -1.61 |
| UCCGGAGUAAGCUUCAACC against DHX9 | -0.429 |
| AUAGUAAAUAAACACUGCC against RHBDL2 | -2.55 |
| UAGUUCAUAAUCCAAGUCC against COL6A3 | 0.0612 |
| UAAGAUACUCGGGUUUCAC against ZADH2 | -0.425 |
| UGAUGAGAUAGAGCCGUGC against TRIM56 | -0.836 |
| UUAGGCUCUUUGUAUGUCC against ELOVL4 | 0.198 |
| UUUGUAGCAAGGAAUACAG against OR7A5 | -3.5 |
| UUGGGCAUAUGUUUGCUGC against TACO1 | 0.306 |
| AAAGUUGCUACAGCUGUCA against SH3BP5 | -2.12 |
| UUAGCUGCUGGGAACACUG against IL18BP | -2.28 |
| AUCUGUCCAAGACAUUUGC against CHRNA7 | -1.18 |
| AGUUUCUCAAUGUCUGGGC against PAGR1 | -3.83 |
| UUUUGCACCUGGGUCCUAC against LRWD1 | 0.154 |
| UCAACACCCAGGUAGCGGA against DUSP26 | -2.05 |
| UCGAUGUAGAGGAUGCUGA against GDF7 | -2.35 |
| UUGGUAUCGAUUUUCUACC against ATRN | -0.607 |
| UUCCAUAAAGAGUUCUGCC against ZNF280C | 0.576 |
| UGUAGCUGAAGAAUAUUCC against ZBTB24 | -2.4 |
| UUCGGGAAAGUAGUCAUGA against NSFL1C | 0.0545 |
| UUCCGCAGCAAUGAUAGGC against TMEM132D | -0.636 |
| UUAGUUGCUGACUUUCUCC against TRAPPC9 | -2.06 |

| Sequence | seed-corrected z-score |
| --- | --- |
| UUAGUCUCAGCAUCGGCUC against KIAA1210 | -0.103 |
| UGACGUACAGGUUAGCAUC against ELAVL3 | 0.583 |
| UUACGAAUGGGCAAAAUUG against ZCWPW1 | -0.169 |
| UUCGUAAGUGGUCCAGUUC against GSE1 | 1.07 |
| UAUAGUCUGCGUAGAGUUC against BSCL2 | 0.905 |
| UUCGGGUCCACUGAUUUCC against CHMP4B | -1.35 |
| UGAAGUAAUGGUGAGAGGG against CRYAB | 0.664 |
| UUGGUCAUAGAGGUCGUCC against LSR | -1.71 |
| AGCUGGAUCAUUUCUACAG against PKDCC | -2.45 |
| UAUGUGAUUCUGGUGCUUG against LEMD1 | 0.794 |
| UGACCUCCAACACUAGUGC against VPS8 | 0.213 |
| UAUGUCGUCUUGGAGAUCG against SNRNP27 | -0.0915 |
| UUGUAGAUGCUGAAUGUCC against DNAAF1 | 0.337 |
| UACCUUAACCAUCCGAUGC against WDR6 | 0.132 |
| AAAGCGACAUUGUUUGACC against COPB2 | -2.18 |
| UCUGGAAUUUGACUGCUCG against RPL24 | -0.838 |
| AUGGUGGUAAUUACGCUGC against SLCO5A1 | -0.993 |
| UAUCCAACUAUCUAAACUG against TMEM184C | -16.9 |
| AAUUGUCGUAGUCAGUAUC against PAEP | -0.99 |
| UUUGAGUCCACCACGAAGC against MYH3 | -0.0465 |
| AAAUCUUGAUCUGUGACUC against EN2 | 0.225 |
| AUUCAUAGAAGUAUUCUGC against WIF1 | -0.598 |
| UUGGGUGCGAUCUGCAGAC against LINC00304 | -0.536 |
| UGAACUUGCACACUUGAGU against KLK7 | 0.253 |
| AUACAGAACAUAGUGGUUG against PSMD3 | -1.41 |

| Sequence | seed-corrected z-score |
| --- | --- |
| AAUUAGAUUACCUAAACAC against CDKL2 | 0.926 |
| UUAAUUGCUAUGUUGUUGG against NFS1 | -0.476 |
| UGAGAGUUCAUAGCGUAUC against RCE1 | -0.494 |
| UGUUUUACCAACAGCACCA against CDC42 | -1.21 |
| UGUAGUAUCUGAGUCAACC against CENPE | -2.96 |
| AACCGAUUCAUGACCACCG against AQP5 | 0.51 |
| UCACUUACAAAGCUCAGAG against LUZP1 | -1.94 |
| UCUGGAUUAUGGGUAGGCC against CHTOP | -1.42 |
| UUAUCUUGCAGCAAAGCAC against LYZ | -1.35 |
| UAGACUAGAAUGGUCACUC against DDIAS | 0.728 |
| UGACUAUGAUGUUGAAUCC against OR8A1 | -1.35 |
| UAAUCUGCAAGUCAAGUCU against LYSMD2 | -1.06 |
| UAGAAUAAAAUACCGAAUG against SNRPD1 | -1.88 |
| UUCAAUUCUACUGAUCAUC against CSNK1A1 | 0.146 |
| UCAGGUAGAGCAUAGCUUG against SPX | -1.13 |
| UUCCGGAUUACACCAGUGC against FAM171A2 | 0.108 |
| UGUCGAUCUAGGUACUGAC against SART3 | -0.192 |
| UGAGUUUCUCGCACGUCUC against WNT4 | -2.44 |
| UUUCCUGUAAAUCCCACAG against TSSC1 | 0.399 |
| UUUCUGGUGACCCUUUUUC against TSG101 | -0.683 |
| UUUGUAAGCUCUGUCAUCC against FAM13B | -0.0737 |
| AUCGUGAAGAGAUACUCCG against MAPKBP1 | 0.318 |
| UUCACGAGUAGAGAUGUGG against ULK4 | -0.0896 |
| AGAGUUCAAAUGUAUUGUC against KLHL21 | -1.34 |
| UAUGCAGUCUGGGUAACCC against C10orf11 | 0.746 |

| Sequence | seed-corrected z-score |
| --- | --- |
| AUACGAUAAAUAGCAGCUG against OR2D2 | -0.266 |
| UAUUGUAAGAGUACACGUC against IGSF5 | -0.00495 |
| AAUCUUAAAUUUUCCGAGC against RGS7 | -0.282 |
| UCAUUGGAUUCCAAAAUCC against ADAM18 | 0.186 |
| UCUGUUUCAUUUACUUUGC against PRSS44 | 0.238 |
| UCAGAUUUCAGAUCUUUGA against ANXA11 | 0.136 |
| AAACGUACCUUGUCAUUCC against TXK | -0.645 |
| UAUCUUGCAUAAGUCUUGU against XRCC6BP1 | 1.28 |
| UAUCUUCACUGAAUUGACC against ARL8B | 0.269 |
| UUCCUCAUGAUUGUCCUCA against GABARAPL1 | -0.0836 |
| UACAUUGACAGCAUAUCCU against NSDHL | 0.882 |
| AGAUGUGAUAGUGCUCUGG against TMEM52B | -2.02 |
| UUUAUCACCAGGUUAAGCC against GLUD1 | -0.205 |
| AGAGAAUAAAGAGCUGGAC against TMEM79 | 0.267 |
| AAAGUUACUCUUCCAAACC against POC1A | -2.67 |
| UGAGUUUGAAGGUGAAUUC against TMEM207 | 0.374 |
| AAGGUUGCUCGUUCUAUGG against CASP5 | -2.33 |
| UAGUAAGAAGAGUCAAUGC against PGA5 | -0.472 |
| AUAAGACUGACCUUGGUUG against TFCP2L1 | -2.59 |
| AACGAAGCAAGCAUGGUCC against LARP6 | -0.832 |
| UUCCUUCCAGCUGUAGGCC against CHRM1 | -2.17 |
| UACGUUCUGAAUCAAGAAG against DENND5A | -0.28 |
| UGUUAUUGAAGAUGUCAGC against SLF2 | -2.1 |

From PubChem BioAssay AID1159506 (National Center for Advancing Translational Sciences (NCATS), 2015)
